# Results: PubChem BioAssay AID1964107 (National Center for Advancing Translational Sciences (NCATS), 2024)
# “And” between values parts separate entries of the source, which are not always exact repeats. Equal values may be shown once. In all, about 31,000 compounds went through this assay and about 360 (1.2%) were called active. About 8% were inconclusive and are not listed. The sample holds actives, similar compounds and a random draw of the others, so the mix is not that of the screen. Unmarked numbers belong to inactive results. Calls come from the whole dose curve.
# Biological target: Polyprotein P1234 (Chikungunya virus (strain S27-African prototype)) (UniProt Q8JUX6)
# Test: Primary qHTS for inhibitors of NSP2Pro chikungunya virus (CHIKV); note: nearly all actives have a fitted effect of over 60% in size
# Conditions: FRET peptide cleavage, fluorescence 1 h; series mostly up to 24.9 µM; activity change, negative = inhibition: at the top concentration
# Source text: PI: Natalia J. Martinez Ph.D. National Center for Advancing Translational Sciences (NCATS), National Institute of Health (NIH), Rockville, Maryland Chikungunya virus (CHIKV) is a mosquito-borne RNA virus that has emerged as one of the most important global arboviral threats in the last decade. Although the first CHIKV vaccine has recently been FDA approved for use in healthy adults at increased risk, to date, there are no available antiviral drugs for CHIKV infection. CHIKV nsP2 protease plays a crucial role in the processing of the viral polypeptide precursor to release enzymes required for viral replication, thus making it a promising drug target for antiviral discovery. Here, we established a high-throughput pipeline to identify small molecule inhibitors of nsP2 proteolytic activity. The pipeline is composed of a suite of 1,536-well in vitro assays to support quantitative high-throughput (qHTS) screening campaigns. Specifically, we developed a fluorescence resonance energy transfer (FRET)-based assay using a fluorogenic peptide substrate encompassing an endogenous cleavage site and purified recombinant protease domain (nsP2pro). Using this assay, we interrogated ~37,000 small molecules, including those in drug repurposing libraries as well as chemically diverse and medicinal chemistry-friendly compounds. Hits were selected for follow-up validation against full-length nsP2 and an additional peptide. FRET-based 1,536-well assays for papain, hepatitis C virus NS3-4A, and human furin proteases were implemented to characterize compound selectivity. […] Novel compounds were identified to be potential nsP2 inhibitors and molecular docking analyses were performed to explain the binding mode of selected hits. In vitro antiviral activity was evaluated for a subset of compounds using a high-throughput CHIKV infection assay. To our knowledge, the pipeline presented here is unprecedented for CHIKV antiviral discovery research.
# PROTOCOL TABLE (as described by Inglese J, Shamu CE and Guy RK. 2007) SEQUENCE No. (e.g., 1, 2, 3, etc.); […] (e.g., Cells, Incubation, Reagent, etc.); VALUE; DESCRIPTION. 1; Control / Compound; 20 nL; Echo 655 acoustic dispenser, Greiner 1536-well solid bottom black plate. 2; Enzyme; 4 uL; BioRAPTR FRD liquid dispenser (Beckman Coulter). 3; Incubation; 15 min; room temperature. 4; Reagent; 4 uL; 2.5 uM Peptide 2 substrate. 5; Incubation; 1 hr; room temperature. 6; Detection; Fluorescence; WiewLux microplate reader (PerkinElmer), 525 nm excitation, 598/25 nm emission. NOTES (numbers refer to sequence numbers above). 1. Briefly, 20 nL DMSO, positive control ZnAc (20nM final concentration), and test compounds were transferred into a 1,536-well solid bottom black plate (789176-F, Greiner One) via Echo 655 acoustic dispenser (Beckman Coulter). For primary screens, compounds were tested at 7 concentrations, 1:3 dilution points ranging from 25 uM to 34 nM. Follow-up confirmatory screens were carried out at 11 concentrations, 1:3 dilution points from 25 uM to 0.42 nM. 2. Four uL nsP2pro enzyme mix (150 nM final concentration) in 10 mM Tris-HCl pH 8.0 with 0.01% Tween 20 assay buffer was dispensed into the plate using a BioRAPTR FRD liquid dispenser (Beckman Coulter). 3. The plate was incubated at room temperature (protected from light) for 15 min 4. Four microliter of peptide 2 substrate (2.5 uM final concentration) in assay buffer was added to the plate. 5. After 1 hour, plates were immediately read on a ViewLux high-throughput CCD imager (Exposure = 10 sec, Gain = High, Speed = Slow, Binning = 2X). The above assay was also incorporated in the NCATS HTS facility41, which allowed for robotic liquid and compound dispensing, microplate handling, and fluorescence reading.. REFERENCE: Inglese J, Shamu CE and Guy RK, Reporting data from high throughput screening of small molecule libraries, Nature Chemical Biology, 2007, 3(8): 438-441. doi.org/10.1038/nchembio0807-438.
# % is set by controls: 0 for no effect and ±100 for the full control effect; potency is the fitted concentration of half-maximal effect.
# Sequence of Polyprotein P1234 (Chikungunya virus (strain S27-African prototype)) (Q8JUX6 whole entry, looked up): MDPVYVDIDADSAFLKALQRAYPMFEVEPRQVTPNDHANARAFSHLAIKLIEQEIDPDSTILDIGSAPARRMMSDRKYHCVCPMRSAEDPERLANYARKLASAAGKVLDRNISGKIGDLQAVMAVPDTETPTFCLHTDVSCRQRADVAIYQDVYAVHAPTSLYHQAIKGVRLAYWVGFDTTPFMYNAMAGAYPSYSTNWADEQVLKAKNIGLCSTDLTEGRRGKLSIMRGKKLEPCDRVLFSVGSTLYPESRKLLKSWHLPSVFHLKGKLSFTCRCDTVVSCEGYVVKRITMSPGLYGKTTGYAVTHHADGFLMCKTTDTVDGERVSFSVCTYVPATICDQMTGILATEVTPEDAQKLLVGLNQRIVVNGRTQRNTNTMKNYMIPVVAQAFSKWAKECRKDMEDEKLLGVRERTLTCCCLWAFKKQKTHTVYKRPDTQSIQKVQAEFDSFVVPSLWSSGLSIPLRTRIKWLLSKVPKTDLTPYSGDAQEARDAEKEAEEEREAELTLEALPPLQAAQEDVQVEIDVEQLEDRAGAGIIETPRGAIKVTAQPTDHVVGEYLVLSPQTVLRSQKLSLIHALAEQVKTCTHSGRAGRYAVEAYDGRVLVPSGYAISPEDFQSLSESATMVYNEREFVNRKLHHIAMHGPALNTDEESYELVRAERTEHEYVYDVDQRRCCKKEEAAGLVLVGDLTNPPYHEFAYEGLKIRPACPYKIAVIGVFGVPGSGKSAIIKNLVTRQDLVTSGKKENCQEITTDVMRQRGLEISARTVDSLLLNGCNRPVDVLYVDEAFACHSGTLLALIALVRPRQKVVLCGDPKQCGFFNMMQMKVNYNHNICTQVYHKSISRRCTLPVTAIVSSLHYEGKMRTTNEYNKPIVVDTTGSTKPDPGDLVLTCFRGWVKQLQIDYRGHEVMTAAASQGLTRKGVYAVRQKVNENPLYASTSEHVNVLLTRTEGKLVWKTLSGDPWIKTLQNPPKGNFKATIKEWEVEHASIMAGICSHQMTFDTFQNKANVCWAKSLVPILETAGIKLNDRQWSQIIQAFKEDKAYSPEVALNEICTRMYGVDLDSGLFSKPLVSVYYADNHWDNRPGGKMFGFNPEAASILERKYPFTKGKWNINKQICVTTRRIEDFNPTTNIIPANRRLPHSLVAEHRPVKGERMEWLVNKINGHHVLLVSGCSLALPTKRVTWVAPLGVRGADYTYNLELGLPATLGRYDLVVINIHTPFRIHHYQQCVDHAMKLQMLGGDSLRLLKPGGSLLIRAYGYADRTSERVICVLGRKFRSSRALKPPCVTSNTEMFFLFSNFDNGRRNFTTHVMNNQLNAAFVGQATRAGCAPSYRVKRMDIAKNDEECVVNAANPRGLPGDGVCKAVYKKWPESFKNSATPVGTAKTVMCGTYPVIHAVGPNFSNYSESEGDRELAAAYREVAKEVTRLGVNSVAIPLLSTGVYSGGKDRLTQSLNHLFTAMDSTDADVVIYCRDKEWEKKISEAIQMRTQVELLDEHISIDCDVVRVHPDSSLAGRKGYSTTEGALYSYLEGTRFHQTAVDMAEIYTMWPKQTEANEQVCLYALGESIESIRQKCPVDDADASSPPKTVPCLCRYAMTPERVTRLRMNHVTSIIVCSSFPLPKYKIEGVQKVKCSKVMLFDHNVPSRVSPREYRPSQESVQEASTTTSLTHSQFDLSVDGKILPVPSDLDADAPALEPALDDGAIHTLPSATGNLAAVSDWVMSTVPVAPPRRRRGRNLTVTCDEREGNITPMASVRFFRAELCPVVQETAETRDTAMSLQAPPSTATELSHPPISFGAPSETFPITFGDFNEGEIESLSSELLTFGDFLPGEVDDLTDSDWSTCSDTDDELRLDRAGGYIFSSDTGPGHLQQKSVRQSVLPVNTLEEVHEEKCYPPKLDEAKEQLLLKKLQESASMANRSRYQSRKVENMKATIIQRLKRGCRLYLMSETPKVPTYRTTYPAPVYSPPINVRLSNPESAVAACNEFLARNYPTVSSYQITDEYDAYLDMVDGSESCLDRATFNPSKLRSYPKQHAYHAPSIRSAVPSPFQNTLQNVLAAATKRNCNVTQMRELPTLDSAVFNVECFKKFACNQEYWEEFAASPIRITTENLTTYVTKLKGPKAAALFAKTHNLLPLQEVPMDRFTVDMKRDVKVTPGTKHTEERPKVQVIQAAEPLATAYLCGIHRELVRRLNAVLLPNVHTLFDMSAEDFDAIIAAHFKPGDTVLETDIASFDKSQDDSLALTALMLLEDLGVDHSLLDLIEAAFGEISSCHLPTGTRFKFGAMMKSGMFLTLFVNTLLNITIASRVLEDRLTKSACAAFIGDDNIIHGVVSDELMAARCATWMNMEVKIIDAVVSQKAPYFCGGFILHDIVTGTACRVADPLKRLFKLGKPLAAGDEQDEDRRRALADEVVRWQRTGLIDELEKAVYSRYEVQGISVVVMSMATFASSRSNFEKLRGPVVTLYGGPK
SMILES,"activity change, negative = inhibition",outcome,Potency
COc1cccc(-c2nc(S(=O)(=O)c3ccc(C)cc3)c(NCc3ccccc3)o2)c1,-20.1%,–,–
CCCc1nc(C(=O)N2CCC3(CCCNC3)C2)cs1 (centres undefined),–,inactive,–
CCCN=C1S/C(=C\c2ccc(OC[C@H](O)CO)c(Cl)c2)C(=O)N1c1ccccc1C,-11.9%,–,–
Cc1ccc(-c2ccc(=O)n(CCNC(C)c3ccco3)n2)cc1 (centres undefined),-11.9%,–,–
CCOC(=O)c1ccc(NC(=O)C2CC(=O)N(c3ccc(C(C)C)cc3)C2)cc1 (centres undefined),-20.5%,–,–
COc1ccc(OC)c(NC(=O)CSC2=Nc3ccccc3C3=NC(CC(=O)NCCc4ccccc4)C(=O)N23)c1 (centres undefined),-8.36%,–,–
COc1cccc(-c2cc(C(=O)N3CCN(c4ncccn4)CC3)c3cnn(C)c3n2)c1,–,inactive,–
COc1ccc(C(=O)Nc2cccc(C(=O)OCc3cc(=O)n4c5c(sc4n3)CCCC5)c2)cc1,-10.2%,–,–
O=C(Nc1cc(-c2ccccc2)nn1-c1ccccc1F)c1ccc([N+](=O)[O-])cc1,8.97%,–,–
CCOc1ccc(NC(=O)Cn2nc3n(c2=O)CCN(Cc2ccccc2C)C3=O)cc1,-3.88%,–,–
O=C(c1cccc(F)c1)N1CCCC(CN2CCOCC2)CC1 (centres undefined),-18.1%,–,–
Oc1ccc2c3c1O[C@H]1c4[nH]c5c(N=C=S)cccc5c4C[C@@]4(O)[C@@H](C2)N(CC2CC2)CC[C@]314,0.0256%,–,–
CCc1nc(-c2ccc(OC3CCN(C(=O)Cc4c[nH]c5ccccc45)C3)cc2)no1 (centres undefined),-4.97%,–,–
CC(=O)N1Cc2ccccc2CC2(CCN(Cc3ccc(O)cc3)CC2)C1,-17.4%,–,–
CCOC(=O)c1cccc(NC(=O)Cn2cnc3nc4c(cc3c2=O)CCCC4)c1,-27.2%,–,–
O=C(Cn1nc(C2CC2)ccc1=O)NCCc1ccccc1,-6.14%,–,–
CC(C)(C)c1cc(C(=O)O)c(NC(=O)Nc2ccc3[nH]ncc3c2)s1,3.33%,–,–
C=C1C(=O)OC2C=C(C)CC/C=C(\CO)CC(O)C12 (centres undefined),7.09%,–,–
O=C(CC1N=C2c3ccccc3N=C(SCc3cccc(Cl)c3)N2C1=O)NCc1ccc2c(c1)OCO2 (centres undefined),-20.2%,–,–
CN1CCCN(C(=O)CN2CC3CC(C2)[C@H]2CCCC(=O)N2C3)CC1 (some centres undefined),-11%,–,–
Cn1nnnc1Sc1ncnc2n[nH]c(-c3cccc(S(C)(=O)=O)c3)c12,–,–,2.82 µM (active)
CC1=C[C@@H](CNC2CCOCC2)[C@H](C(C)C)C[C@H]1Cc1nc2ccc(F)cc2[nH]1,3.26% [at 39.2 µM],–,–
COc1ccc(C2CC(=O)N(Cc3ccccc3C)c3c2c(C)nn3-c2nc(C)cc(C)n2)c(OC)c1 (centres undefined),-7.48%,–,–
CC(C)Sc1oc(-c2cccs2)nc1S(=O)(=O)c1ccc(Cl)cc1,-23.7%,–,–
Cc1cccc(OCCCC(=O)Nc2sc3c(c2C(N)=O)CCC(C)C3)c1 (centres undefined),-11.5%,–,–
O=C(Cn1ccn2nc3c(c2c1=O)CCCCC3)NCc1ccccc1Cl,-6.55%,–,–
O=c1cc(-c2cccnc2)oc2c(-c3cccc(CO)c3)nccc12,-7.39% [at 39.2 µM],–,–
COc1ncccc1-c1cc(-c2cn[nH]c2)c2cncn2c1,–,inactive [at 39.2 µM],–
N#CSc1cc(SC#N)c(N)nc1N,–,–,664 nM (active) and 351 nM (active) and 1.24 µM (active)
